# Screening data (PubChem BioAssay)
# CYP2C19 act: human CYP2C19 activators, primary screen, biochemical, luminescence; recombinant CYP2C19, luciferin-H EGE luminescence; active compounds read high; 0 = fully inhibited enzyme, 1 = untreated enzyme; activation factor at 5 µM; 96,000 tested, under 10 active;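 active = activation factor of at least 2 at 5 µM in the primary screen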
# Target sequence (P33261 whole entry, looked up): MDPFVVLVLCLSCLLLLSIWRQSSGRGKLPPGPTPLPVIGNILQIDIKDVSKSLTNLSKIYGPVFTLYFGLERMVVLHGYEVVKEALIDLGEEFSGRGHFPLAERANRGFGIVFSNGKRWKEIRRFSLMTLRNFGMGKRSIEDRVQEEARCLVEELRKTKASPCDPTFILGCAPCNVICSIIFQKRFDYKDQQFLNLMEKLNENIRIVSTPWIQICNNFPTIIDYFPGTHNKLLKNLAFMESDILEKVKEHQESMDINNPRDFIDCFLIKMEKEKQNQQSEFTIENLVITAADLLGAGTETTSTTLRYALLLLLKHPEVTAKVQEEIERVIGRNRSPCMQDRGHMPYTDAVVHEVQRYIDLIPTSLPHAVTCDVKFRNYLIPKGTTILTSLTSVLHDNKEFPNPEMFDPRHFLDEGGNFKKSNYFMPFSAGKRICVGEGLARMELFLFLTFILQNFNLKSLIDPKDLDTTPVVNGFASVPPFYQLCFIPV
# PostGolgi ctrl: growth inhibition of yeast control strain, primary screen, counter-screen for post-Golgi transport modulator project | efflux-deficient yeast background strain, growth absorbance A615, 16 h | AID 738, 2007 | inhibition, % at 10 µM | 98,000 tested, 5% active
# PostGolgi yeast: phenotypic screen on post-Golgi transport, primary screen | 98,000 tested, 0.9% active | AID 739, 2007 | post-Golgi transport phenotypic cell assay | inhibition, % at 10 µM;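 also: yeast cells grown in 1536-well plates; yeast grown about 18 h at 30C before absorbance read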
# CYP2C19 inh: blockers of cytochrome P450 2C19 activity – biochemical, luminescence, ADME assay, primary screen; CYP2C19 Supersomes, luciferin-H EGE luminescence, 30 min; inhibition, % at 5 µM; 96,000 tested, 21% active; AID 778, 2007;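 active = CYP2C19 inhibition above a set limit at 5 µM in the primary screen, cut at about 50% in these data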
# CYP2C9 inh: blockers of cytochrome P450 2C9 activity – biochemical, luminescence, ADME assay, primary screen; P11712; 96,000 tested, 20% active; inhibition, % at 5 µM; CYP2C9 Supersomes, luciferin-H conversion;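 active = blocking of liver enzyme CYP2C9 beyond about 50% at 5 µM, limit read from the data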
# CYP2C9 activ: human CYP2C9 activators, primary screen, biochemical, luminescence; Cytochrome P450 2C9 (Homo sapiens), P11712; recombinant CYP2C9, luciferin-H conversion; active compounds read high; factor 1 = untreated enzyme, 0 = blocked; activation factor at 5 µM; 96,000 tested, 1.4% active; AID 1024, 2008;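 active = activation factor of 2 or more for CYP2C9 at a 5 µM dose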
# A number is an active result; - = inactive; . = no result shown. Only a sample is shown. Rule as the data show it, unless noted: active = inhibition above about 30%; inactive = the rest.
SMILES,CYP2C19 act,PostGolgi ctrl,PostGolgi yeast,CYP2C19 inh,CYP2C9 inh,CYP2C9 activ
CC(CN(C)Cc1ccccc1)OC(=O)c1cccs1 (configuration not stated),.,-,-,.,.,.
O=C(NCCOc1ccccc1)c1cc2ccccc2o1,-,-,-,-,-,-
O=C(Cc1cccs1)NCC1CCCO1 (configuration not stated),-,-,-,-,-,-
Cc1ccc(C(=O)OCC(=O)Nc2cc(F)ccc2F)cc1NC(=O)c1ccco1,-,-,-,-,-,-
CCC(C)C(NC=C1C(=O)OC(C)(C)OC1=O)C(=O)O (configuration not stated),-,-,-,-,-,-
CC1(C)NC(=O)N(CCOc2ccc3c(c2)CCC3)C1=O,-,-,-,72.4,-,-
CCOC(=O)c1sc(N)c(C#N)c1CSc1nc2ccc(OCC)cc2[nH]1,-,-,-,93,97,-
COC(=O)CN(c1ccccc1)S(=O)(=O)c1ccc(F)cc1,.,-,-,.,.,.
COc1cccc(NC(=O)c2ccc3c(c2)N(CC(=O)N2CCCCC2)C(=O)C(C)(C)O3)c1,-,-,-,-,63.6,-
O=[N+]([O-])c1ccc(Cl)c(/C=N/N2CCN(C3c4ccccc4-c4ccccc43)CC2)c1,-,-,-,-,-,-
O=C(N/C=N/OCc1ccc(Cl)cc1Cl)NOCc1c(Cl)cccc1Cl,-,-,-,-,-,-
O=C(CC(c1ccccc1)c1ccccc1O)NCc1ccco1 (configuration not stated),-,-,-,-,51,-
CC(=O)N1CCN(C(=O)CCc2nc3ccccc3c(=O)[nH]2)CC1,-,-,-,-,-,-
O=C(NC1CS(=O)(=O)CC1NCc1ccccc1)c1ccccc1 (configuration not stated),-,-,-,-,-,-
COc1ccc(C2(O)CCN(CC(=O)Nc3nccs3)CC2)c(OC)c1,-,-,-,-,-,-
CCCc1cc(=O)[nH]c(SCCOC(=O)c2ccccc2)n1,-,-,-,54,71,-
O=C(c1ccc(Cl)cc1)c1cn[nH]c1-c1ccccc1O,-,-,-,95.2,86.5,-
CC1(C)CC2CC(C)(CN2C(=O)COC(=O)Cn2[nH]c(=O)c3ccccc3c2=O)C1 (configuration not stated),-,-,-,-,-,-
O=C(COC(=O)c1ccc(S(=O)(=O)N2CCOCC2)cc1)NC1CCCCCC1,-,-,-,-,-,-
CCc1cccc(NS(=O)(=O)c2ccc3c(c2)oc(=O)n3C)c1,-,30.5,-,70.5,-,-
Cc1occc1C(=O)Nc1ccc2c(c1)OCCO2,-,-,-,81,-,-
COc1ccc(/C=N/NC(=O)c2ccc3ccccc3c2)cc1OS(=O)(=O)c1ccc(NC(C)=O)cc1,-,-,-,78,87,-
Cc1cc(NC(=O)c2c([N+](=O)[O-])c(C)nn2C)no1,-,-,-,-,-,-
CC(=O)Nc1cccc(NC(=O)CSc2nnc(Cc3cccn3C)n2-c2ccc(C)cc2)c1,-,-,-,-,-,-
Cc1ccc(CNC(=O)C2CNc3cc(C)ccc3O2)cc1 (configuration not stated),-,-,-,-,-,-
SMILES,CYP2C19 act,PostGolgi ctrl,PostGolgi yeast,CYP2C19 inh,CYP2C9 inh,CYP2C9 activ
COc1ccc(/C=C(/NC(=O)c2ccccc2)C(=O)N/N=C/c2ccc3c(c2)OCO3)cc1OC,-,-,-,-,-,-
CC1(C)Cc2ccccc2C(N)=C1C#N,-,-,-,93.7,77.6,-
CC1=CCC2C(=O)N(c3ccc4ccccc4n3)C(=O)C2C1 (configuration not stated),-,-,-,62,-,-
Cc1sc2ncnc(OCC(=O)NC(C)C)c2c1C,-,-,-,-,-,-
CSc1nc(C)cc(C)c1S(=O)(=O)c1ccccc1C,-,-,-,-,-,2.9
O=C1CC(SCc2nc3ccccc3[nH]2)C(=O)N1c1ccc(Cl)cc1 (configuration not stated),-,-,-,-,-,-
CCOC(=O)c1ccc(NC(=O)C(CC)CC)cc1,-,-,-,55,-,-
CCCCC(CC)C1OCC(CN2CCCC2)O1 (configuration not stated),-,-,-,-,-,-
O=C(CCSc1ccccc1)Nc1ncccn1,-,-,-,-,-,-
O=C(CN1CCC(n2nnc3cc(F)ccc32)CC1)NCc1ccco1,-,-,-,-,-,-
CCCNS(=O)(=O)c1cc(Br)cc2c1N(C(=O)CC)CC2,-,34,-,-,-,-
O=C(Nc1ccc(F)c(F)c1)c1cc(S(=O)(=O)N2CCN(c3ccccn3)CC2)ccc1F,-,-,-,-,-,-
COc1cccc(-c2ccc(-c3noc(-c4ccccc4F)n3)c(OC)n2)c1,-,-,-,-,61,-
Cc1ccc(C(=O)Oc2ccc(Cl)c3cccnc23)cc1[N+](=O)[O-],-,-,-,-,-,-
Clc1c(-c2nnc3n2CCCCC3)sc2ccccc12,-,-,-,-,-,-
CSc1nnc2c3cc(C)ccc3n(Cc3ccccc3)c2n1,-,-,-,-,-,-
CCOCCn1c(SC)nc2c1c(=O)[nH]c(=O)n2C,-,-,-,-,-,-
COc1ccc(-c2cnc(SCC(=O)Nc3cc(C)on3)n2Cc2ccco2)cc1,-,-,-,61,88,-
CC1CCN(c2c(NCc3ccc(C(=O)NCc4cccnc4)cc3)c(=O)c2=O)CC1,-,-,-,-,-,-
Cc1cnc(NC(=O)CCCSc2nc3ccccc3s2)s1,-,-,-,-,-,-
CCN(CC)S(=O)(=O)c1cccc(C(=O)NCC2CCCO2)c1 (configuration not stated),-,-,-,-,-,-
Oc1ccccc1C(=S)N1CCCCC1,-,-,-,78.2,-,-
O=C(c1ccc(O)cc1)c1ccc(Cl)cc1,-,-,-,-,-,-
O=C(CN1C(=O)COc2ccccc21)N(Cc1cccnc1)Cc1cccc(F)c1,-,-,-,87,91,-
COc1cccc(S(=O)(=O)NCc2ccc(C(=O)Nc3ccc(C)cc3)cc2)c1,-,-,-,-,-,-
COCCN1C(=O)C(=O)/C(=C(/O)c2cccc(S(=O)(=O)N(C)C)c2)C12C(=O)N(C)c1ccccc12 (configuration not stated),-,-,-,-,83.5,-
Cc1cccc(OCCn2c(NC(=O)c3ccco3)nc3ccccc32)c1,-,51,-,-,-,-
